Experimental data reported in PubChem BioAssay AID1159580 (chemical genetic matrix, 2015).
Several values for one entry are separate records, joined by “and”; a condition that tells them apart may be missing. Identical values can stand only once. Out of some 5,500 compounds screened, about 2,000 (36%) were called active. Roughly 18% stayed inconclusive and do not appear here. No stated cut-off is given here; in the data, active means normalized growth mostly below about 0.91 (no sharp cut-off); inconclusive means no clear call, values can overlap the other calls; inactive means mostly above about 0.92. Some of the results follow.

Assay: chemical genetic growth profiling, strain panel (AID 1159580);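 further: tested at 20 µM; growth read once vehicle control cultures reached saturation at 30 °C; 1 = growth at the plate median or of vehicle wells; lower values mean less growth of the strain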
Details: S. cerevisiae deletion strains, growth OD

Measured: normalized growth

Cc1cc(O)cc(=O)o1
inactive: locus YAL013W, strain DEP1, hits give low values 0.999 | locus YAL021C, strain ccr4, hits give low values 0.991 | locus YAL026C, strain drs2, hits give low values 0.998 | locus YAL030W, strain snc1, hits give low values 0.993 | locus YBL061C, strain skt5, hits give low values 1 | locus YBR009C, strain hhf1, hits give low values 0.997 | locus YBR021W, strain FUR4, hits give low values 0.985 | locus YBR023C, strain chs3, hits give low values 1.01 | locus YBR171W, strain sec66, hits give low values 0.988 | locus YBR229C, strain ROT2, hits give low values 0.992 | locus YBR231C, strain swc5, hits give low values 1.02 | locus YBR279W, strain paf1, hits give low values 1 | locus YCL011C, strain gbp2, hits give low values 0.991 | locus YCL016C, strain dcc1, hits give low values 0.991 | locus YCL029C, strain bik1, hits give low values 0.974 | locus YCL069W, strain vba3, hits give low values 1.01 | locus YCR088W, strain abp1, hits give low values 0.991 | locus YDL005C, strain med2, hits give low values 1.01 | locus YDL035C, strain GPR1, hits give low values 1.02 | locus YDL040C, strain nat1, hits give low values 1 | locus YDL074C, strain BRE1, hits give low values 1.01 | locus YDL101C, strain DUN1, hits give low values 0.988 | locus YDL134C, strain PPH21, hits give low values 1.03 | locus YDL185W, strain tfp1, hits give low values 0.971 | locus YDL192W, strain arf1, hits give low values 0.994 | locus YDR001C, strain nth1, hits give low values 0.989 | locus YDR069C, strain doa4, hits give low values 1.03 | locus YDR101C, strain arx1, hits give low values 0.971 | locus YDR137W, strain rgp1, hits give low values 0.998 | locus YDR150W, strain NUM1, hits give low values 1.01 | locus YDR159W, strain sac3, hits give low values 1.02 | locus YDR162C, strain NBP2, hits give low values 1.02 | locus YDR195W, strain ref2 0.979 | locus YDR297W, strain sur2, hits give low values 1.02 | locus YDR318W, strain mcm21, hits give low values 1.02 | locus YDR334W, strain swr1, hits give low values 0.989 | locus YDR335W, strain msn5, hits give low values 1 | locus YDR388W, hits give low values 0.992 | locus YDR392W, strain spt3, hits give low values 1.03 | locus YDR502C, strain sam2, hits give low values 1 | locus YEL003W, strain gim4, hits give low values 0.992 | locus YEL037C, strain rad23, hits give low values 0.994 | locus YEL061C, strain CIN8 (second series), hits give low values 0.992 | locus YEL061C, strain CIN8, hits give low values 1 | locus YER015W, strain faa2, hits give low values 1.01 | locus YER016W, strain bim1, hits give low values 0.994 | locus YER110C, hits give low values 0.986 | locus YER111C, strain swi4, hits give low values 1.01 | locus YER155C, strain BEM2 (second series), hits give low values 1.04 | locus YER155C, strain BEM2, hits give low values 0.982 | locus YER167W, strain BCK2, hits give low values 0.99 | locus YFR010W, strain ubp6, hits give low values 0.982 | locus YGL078C, strain dbp3, hits give low values 0.981 | locus YGL086W, strain mad1, hits give low values 0.969 | locus YGL167C, strain pmr1, hits give low values 0.983 | locus YGL173C, strain kem1, hits give low values 1.02 | locus YGL227W, strain vid30, hits give low values 1.01 | locus YGL240W, strain doc1, hits give low values 1.03 | locus YGL248W, strain PDE1, hits give low values 0.997 | locus YGL253W, strain hxk2, hits give low values 0.997 | locus YGR135W, strain pre9, hits give low values 1.03 | locus YGR252W, strain gcn5, hits give low values 1.09 | locus YHR013C, strain ard1, hits give low values 0.998 | locus YHR027C, strain rpn1, hits give low values 0.989 | locus YHR030C, strain SLT2, hits give low values 0.992 and 0.959 | locus YHR079C, strain IRE1 (second series), hits give low values 0.992 | locus YHR079C, strain IRE1, hits give low values 0.969 | locus YHR094C, strain hxt1, hits give low values 0.986 | locus YHR129C, strain ARP1, hits give low values 1 | locus YHR142W, strain chs7, hits give low values 0.987 | locus YHR200W, strain rpn10, hits give low values 0.993 | locus YIL066C, strain RNR3, hits give low values 0.988 | locus YIL073C, strain SPO22, hits give low values 0.993 | locus YIL125W, strain kgd1, hits give low values 0.984 | locus YIR030C, strain dcg1, hits give low values 0.99 | locus YJL092W, strain hpr5, hits give low values 0.987 | locus YJL095W, strain BCK1 (second series), hits give low values 1 | locus YJL095W, strain BCK1, hits give low values 1.01 and 0.959 | locus YJL115W, strain asf1, hits give low values 0.969 | locus YJL129C, strain trk1, hits give low values 1 | locus YJL134W, strain LCB3, hits give low values 0.994 | locus YJL154C, strain vps35, hits give low values 0.989 | locus YJL164C, strain tpk1, hits give low values 0.996 | locus YJL166W, strain qcr8, hits give low values 1.03 | locus YJL168C, strain set2, hits give low values 0.992 | locus YJL187C, strain SWE1 (second series), hits give low values 0.992 | locus YJL187C, strain SWE1, hits give low values 1.01 | locus YJR043C, strain POL32, hits give low values 1.01 | locus YJR066W, strain TOR1, hits give low values 0.921 | locus YJR075W, strain HOC1, hits give low values 0.998 | locus YKL009W, strain mrt4, hits give low values 0.961 | locus YKL068W, hits give low values 0.989 | locus YKL085W, strain MDH1 (second series), hits give low values 0.984 | locus YKL085W, strain MDH1, hits give low values 0.984 | locus YKL160W, strain elf1, hits give low values 0.994 | locus YKL190W, strain CNB1, hits give low values 1.01 | locus YKR001C, strain vps1, hits give low values 0.983 | locus YKR026C, strain gcn3, hits give low values 0.993 | locus YKR091W, strain srl3, hits give low values 0.983 | locus YLL001W, strain dnm1, hits give low values 0.995 | locus YLL026W, hits give low values 1.01 | locus YLL041C, strain sdh2, hits give low values 0.985 | locus YLR027C, strain aat2, hits give low values 1.01 | locus YLR039C, strain RIC1, hits give low values 1.02 | locus YLR058C, strain SHM2, hits give low values 1 | locus YLR102C, strain apc9, hits give low values 0.991 | locus YLR113W, strain HOG1, hits give low values 0.951 | locus YLR221C, strain rsa3, hits give low values 1.03 | locus YLR258W, strain gsy2, hits give low values 1.02 | locus YLR262C, strain YPT6 (second series), hits give low values 0.995 | locus YLR262C, strain YPT6, hits give low values 1.04 | locus YLR268W, strain sec22, hits give low values 0.965 | locus YLR320W, strain mms22, hits give low values 1.05 | locus YLR330W, strain CHS5, hits give low values 0.99 | locus YLR342W, strain FKS1 (second series), hits give low values 1 | locus YLR342W, strain FKS1, hits give low values 1.01 | locus YLR357W, strain rsc2, hits give low values 0.973 | locus YLR370C, strain arc18, hits give low values 1.01 | locus YLR371W, strain rom2, hits give low values 0.974 | locus YLR384C, strain iki3, hits give low values 1 | locus YLR418C, strain cdc73, hits give low values 1.01 | locus YML016C, strain PPZ1, hits give low values 0.985 | locus YML032C, strain rad52, hits give low values 1.02 | locus YML120C, strain ndi1, hits give low values 0.994 | locus YML124C, strain tub3, hits give low values 0.994 | locus YMR058W, strain fet3, hits give low values 0.987 | locus YMR078C, strain ctf18, hits give low values 0.991 | locus YMR125W, strain sto1, hits give low values 0.955 | locus YMR129W, hits give low values 0.996 | locus YMR205C, strain PFK2, hits give low values 1.01 | locus YMR223W, strain ubp8, hits give low values 0.999 | locus YMR231W, strain pep5, hits give low values 1.01 | locus YMR263W, strain SAP30, hits give low values 1.01 | locus YMR307W, strain GAS1, hits give low values 1.01 | locus YNL067W, strain RPL9B, hits give low values 1.01 | locus YNL071W, strain lat1, hits give low values 1 | locus YNL183C, strain NPR1, hits give low values 0.898 | locus YNL209W, strain ssb2, hits give low values 0.995 | locus YNL233W, strain BNI4, hits give low values 0.997 | locus YNL248C, strain rpa49, hits give low values 0.99 | locus YNL250W, strain rad50, hits give low values 0.991 | locus YNL271C, strain bni1, hits give low values 0.976 | locus YNL298W, strain CLA4, hits give low values 0.988 | locus YNL307C, strain MCK1, hits give low values 0.977 | locus YNL322C, strain KRE1 (second series), hits give low values 0.99 | locus YNL322C, strain KRE1, hits give low values 0.997 | locus YNR049C, strain mso1, hits give low values 0.984 | locus YNR052C, strain pop2, hits give low values 0.988 | locus YOL012C, strain htz1 0.84 | locus YOL147C, strain pex11, hits give low values 0.993 | locus YOR001W, strain rrp6, hits give low values 1.01 | locus YOR061W, strain CKA2, hits give low values 0.991 | locus YOR069W, strain VPS5, hits give low values 0.992 | locus YOR070C, strain gyp1, hits give low values 1.01 | locus YOR080W, strain dia2, hits give low values 0.997 | locus YOR083W, strain WHI5, hits give low values 0.999 | locus YOR106W, strain vam3, hits give low values 0.999 | locus YOR136W, strain idh2, hits give low values 0.971 | locus YOR144C, strain elg1, hits give low values 0.989 | locus YOR184W, strain ser1, hits give low values 0.992 | locus YOR231W, strain MKK1, hits give low values 0.965 | locus YOR265W, strain rbl2, hits give low values 1.01 | locus YOR270C, strain vph1, hits give low values 1.02 | locus YOR290C, strain snf2, hits give low values 0.974 | locus YOR316C, strain cot1, hits give low values 0.986 | locus YPL051W, strain arl3, hits give low values 0.999 | locus YPL055C, strain LGE1, hits give low values 1.01 | locus YPL078C, strain atp4, hits give low values 0.994 | locus YPL106C, strain sse1, hits give low values 1.01 | locus YPL240C, strain hsp82, hits give low values 0.99 | locus YPL241C, strain CIN2, hits give low values 1.01 | locus YPL256C, strain CLN2, hits give low values 0.948 | locus YPR119W, strain clb2, hits give low values 0.99 | locus YPR141C, strain kar3, hits give low values 0.984 | locus YPR163C, strain tif3, hits give low values 0.992 | locus YPR167C, strain met16, hits give low values 0.996 | strain wtn01, hits give low values 0.93
